Screens deposited in PubChem BioAssay by NMMLSC.
LAP4-GFP MLPCN: modulators of LAP4-GFP expression in yeast, primary screen, S. cerevisiae, multiplex flow cytometry, MLPCN library; 3 h; median GFP as percent of DMSO wells; GFP response vs DMSO, % at 10 µM; actives 0.34% (n = 320,000); AID 2023, 2009;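 active means GFP response vs DMSO above a set limit, about the screen mean plus 3 SD, cut at about 150% in these data; inconclusive means under 70 cell events counted for the yeast strain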
VLA-4 inh: inhibition in human VLA-4 binding assay, primary screen, VLA-4 allosteric modulator project, MLPCN library, flow cytometry, VLA-4 expressing cells; actives 0.2% (n = 330,000); Integrin alpha-4 (Homo sapiens), P13612; ligand binding flow cytometry; inhibition, % (about 7 µM as worked out from the volumes in the protocol); in the data active means inhibition above about 50%
Target sequence (P13612 whole entry, looked up): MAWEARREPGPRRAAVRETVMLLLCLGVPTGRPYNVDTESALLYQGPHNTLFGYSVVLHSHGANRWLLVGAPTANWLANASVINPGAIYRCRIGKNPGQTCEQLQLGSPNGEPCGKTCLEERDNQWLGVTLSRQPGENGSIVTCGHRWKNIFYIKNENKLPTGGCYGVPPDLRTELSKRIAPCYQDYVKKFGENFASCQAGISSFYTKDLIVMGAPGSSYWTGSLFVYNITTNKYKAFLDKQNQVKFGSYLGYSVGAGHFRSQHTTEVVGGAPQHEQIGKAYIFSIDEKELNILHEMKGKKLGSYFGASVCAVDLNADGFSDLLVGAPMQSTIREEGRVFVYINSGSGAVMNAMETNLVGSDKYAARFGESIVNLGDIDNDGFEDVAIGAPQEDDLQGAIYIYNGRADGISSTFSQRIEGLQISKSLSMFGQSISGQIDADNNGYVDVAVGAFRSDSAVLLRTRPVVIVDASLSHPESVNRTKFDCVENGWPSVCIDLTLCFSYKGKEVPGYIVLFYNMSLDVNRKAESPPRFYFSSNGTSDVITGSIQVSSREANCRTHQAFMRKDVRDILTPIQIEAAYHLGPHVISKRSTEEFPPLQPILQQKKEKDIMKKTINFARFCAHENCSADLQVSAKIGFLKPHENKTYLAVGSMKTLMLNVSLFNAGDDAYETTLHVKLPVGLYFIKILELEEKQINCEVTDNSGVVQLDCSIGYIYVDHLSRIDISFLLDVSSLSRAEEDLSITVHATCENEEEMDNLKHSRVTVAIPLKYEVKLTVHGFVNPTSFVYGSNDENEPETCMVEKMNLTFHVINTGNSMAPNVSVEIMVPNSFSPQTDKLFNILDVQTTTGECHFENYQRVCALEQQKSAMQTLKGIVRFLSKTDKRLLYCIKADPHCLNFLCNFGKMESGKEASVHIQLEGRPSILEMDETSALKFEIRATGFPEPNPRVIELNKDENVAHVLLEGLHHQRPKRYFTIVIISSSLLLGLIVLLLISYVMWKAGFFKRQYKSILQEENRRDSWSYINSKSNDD
CIT2 TOR yeast: modulators of CIT2-GFP expression in yeast, primary screen, S. cerevisiae, GFP fusion, multiplex flow cytometry, MLPCN library; actives 0.065% (n = 320,000); S. cerevisiae CIT2-GFP strain, 3 h; 100 means same as DMSO wells; GFP response vs DMSO, % at 10 µM; AID 2029, 2009;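 active means GFP response relative to DMSO above a set limit, near the screen mean plus 3 SD, cut at about 150% in these data; inconclusive means Fewer than 70 cells measured for a yeast strain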;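 further: ratio of well median GFP fluorescence to mean of DMSO wells on the plate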
MEP2 TOR yeast: modulators of MEP2-GFP levels in yeast, primary screen, S. cerevisiae, multiplex flow cytometry, MLPCN library; GFP response vs DMSO, % at 10 µM; AID 2016, 2009; S. cerevisiae MEP2-GFP strain, 3 h; 100% = DMSO control level; actives 0.51% (n = 330,000);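 active means GFP response versus DMSO above a set limit, roughly screen mean plus 3 SD, cut at about 180% in these data; inconclusive means fewer than 70 cells counted for a yeast strain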;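 further: median GFP fluorescence of the barcode-gated MEP2-GFP cells per well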
RPL19A-GFP yeast: RPL19A-GFP expression modulators in yeast, primary screen, cell-based, S. cerevisiae, multiplex flow cytometry, MLPCN; S. cerevisiae RPL19A-GFP strain, 3 h; stronger effect = lower value; actives 0.3% (n = 330,000); percent response vs DMSO, % at 10 µM;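 active means percent response vs DMSO below 50%; inconclusive means fewer than 70 events counted for the yeast strain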;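 further: median channel GFP fluorescence of the barcoded RPL19A-GFP strain; ratio of sample median GFP to plate DMSO average so 100% = DMSO; lower means less RPL19A-GFP as with rapamycin TOR inhibition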
AGP1-GFP MLPCN: modulators of AGP1-GFP expression in yeast TOR pathway, primary screen, cell-based, multiplex flow cytometry, S. cerevisiae, MLPCN library | actives 0.02% (n = 320,000) | 3 h; GFP as percent of DMSO wells | GFP response vs DMSO, % at 10 µM;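 active means GFP response relative to DMSO above a set limit, near screen average plus 3 SD, cut at about 150% in these data; inconclusive means fewer than 70 cells counted for the yeast strain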;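 further: median GFP channel fluorescence of the gated AGP1 strain per well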
An asterisk follows results filed as active; i = inactive; ? = inconclusive; / = not tested or not shown; [ ] = dose if it differs, or a comment. In the library only some 1.1% were active in any assay of this set; here they are far more common.

SMILES	LAP4-GFP MLPCN	VLA-4 inh	CIT2 TOR yeast	MEP2 TOR yeast	RPL19A-GFP yeast	AGP1-GFP MLPCN
COc1ccc(C2(CNC(=O)C(=O)Nc3ccc(C)cc3)CCOCC2)cc1	97.7	4.0	96.7	101.0	99.4	94.4
Cc1cccc(NC(=O)CSCC(=O)N(C)CC(=O)Nc2cccc(F)c2)c1	105.2	4.9	94.3	101.8	92.5	100.8
CCNS(=O)(=O)c1ccc(CCC(=O)N2CCN(Cc3ccccc3)CC2)cc1	95.0	9.6	104.8	102.3	100.7	96.9
COc1ccc(CCC(=O)NC2CCCc3ccccc32)cc1OC (centres undefined)	70.6	13.2	?	236.1*[may fluoresce violet]	28.5*[may fluoresce violet]	?
COc1ccc2c(c1)nc(CN1CCN(CCO)CC1)n2C	90.0	-3.6	109.6	99.5	99.7	101.5
COc1ccc(C2C(C(=O)NCc3ccccc3)=C(C)Nc3ncnn32)cc1OC (centres undefined)	60.4	-3.6	?	199.8*[may fluoresce violet]	65.0	?
COc1ccccc1NC(=O)Cn1c(=O)oc2ccccc21	99.2	-2.9	98.1	99.3	100.7	96.8
COc1ccc(S(=O)(=O)Nc2cc(S(=O)(=O)c3ccccc3)c(O)cc2C)cc1	105.1	7.7	117.7	104.0	102.9	107.5
COc1cc(CN2CCCC(N3CCN(c4ccccc4C)CC3)C2)ccc1O (centres undefined)	87.5	-164.3	81.5	116.7	102.9	49.2
Cc1cccc(N2CCN(C(=O)CSc3nc4ccccc4nc3N3CC(C)OC(C)C3)CC2)c1C (centres undefined)	97.8	5.5	102.2	100.1	98.3	104.8
COC(=O)C(C(=O)Nc1ccccc1C)C1CCCC1 (centres undefined)	97.5	8.7	95.4	103.0	94.1	98.8
COCC(C)NC(=O)c1ccccc1[N+](=O)[O-] (centres undefined)	87.8	12.2	96.2	95.8	96.9	92.5
CCCN(CCC)c1ccc(/C=C/c2ccc3cc(OCC)ccc3n2)cc1	96.0	i	?	231.4*[may fluoresce violet]	76.0	15.0
Cc1ccc(S(=O)(=O)Nc2ccc(C(=O)N3CCOCC3)cc2)cc1	91.3	2.5	?	192.0*[may fluoresce violet]	64.1	25.9
Nc1ccc2oc(=O)c3ccccc3c2c1	71.3	-3.1	?	230.9*[may fluoresce violet]	33.5*[may fluoresce violet]	?
Cc1ccccc1CN1CCN(CC(=O)NC(C)c2ccccc2)CC1 (centres undefined)	91.6	1.6	100.9	99.5	99.9	104.1
Cc1ccc2c(c1)N(C(=O)CCC(=O)NCCCN1CCOCC1)CCO2	109.3	-15.7	87.8	103.4	98.8	89.5
O=C(c1cc(C2CC2)nn1-c1ccccc1)N1CCN(Cc2c(F)cccc2Cl)CC1	106.5	-3.5	106.2	103.2	104.3	106.3
COc1ccc2cc(-c3cc(C(=O)O)c4ccccc4n3)ccc2c1	135.4	11.1	/	307.7*	94.5	105.3
O=C(CSc1nc2ccsc2c(=O)n1CC1CCC(C(=O)O)CC1)c1ccc(Cl)cc1 (centres undefined)	111.4	-10.1	94.3	101.4	96.2	99.0
Cc1nn(Cc2ccc([N+](=O)[O-])cc2)c(=O)n1-c1cccc(Cl)c1	140.0	3.2	115.8	216.7*	95.9	108.3
O=C(O)c1ccc(O)cc1O	110.9	15.0	91.3	104.0	105.1	111.1
S=C(Nc1ccc(Cl)cc1)Nc1ccc2cn[nH]c2c1	169.2*	22.5	64.7	85.4	95.1	74.1
COc1ccc(N2CCN(C(=O)c3cccc(NC4=NC5CS(=O)(=O)CC5S4)c3)CC2)cc1 (centres undefined)	103.5	10.4	95.9	96.9	97.3	99.8
COC(=O)[C@@H](NC(=O)N1CCN(C(=O)C2COc3ccccc3O2)CC1)C(C)C (some centres undefined)	84.2	16.4	?	172.5	19.4*[may fluoresce violet]	?
SMILES	LAP4-GFP MLPCN	VLA-4 inh	CIT2 TOR yeast	MEP2 TOR yeast	RPL19A-GFP yeast	AGP1-GFP MLPCN
COc1cccc(/C=C2\CCCCC2=O)c1	74.8	3.4	?	426.4*[may fluoresce violet]	43.3*[may fluoresce violet]	?
COc1ccc(C(=O)NCc2nnc(SCC(=O)c3ccccc3)n2C)cc1OC	103.1	15.2	97.8	106.6	97.5	111.5
CCc1nnc(NC(=O)CSc2nnc(CNc3cccc(Cl)c3)n2CC)s1	96.0	-5.6	104.3	97.5	98.4	102.0
CCCC(c1nnnn1CS(=O)(=O)c1ccc(C)cc1)N1CCC(C(N)=O)CC1 (centres undefined)	77.5	2.2	?	224.3*[may fluoresce violet]	56.0	?
O=C(NC(Cc1ccccc1)C(=O)O)/C(=C/c1ccccc1)NC(=O)c1ccco1 (centres undefined)	65.9	6.4	?	219.7*[may fluoresce violet]	21.8*[may fluoresce violet]	?
O=C(Nc1ccc(S(=O)(=O)N2CCCCC2)cc1)C1CCCCC1	82.5	-5.1	?	256.0*[may fluoresce violet]	60.7	16.8
Cc1ccc(NS(=O)(=O)c2ccc(CCC(=O)N3CCOCC3)cc2)cc1	90.9	10.9	109.4	180.9*	60.3	22.2
O=C(COC(=O)c1ccc(F)cc1F)NCCNC(=O)COC(=O)c1ccc(F)cc1F	97.6	21.7	103.3	98.5	105.7	101.4
Cc1c(OC(C)C(=O)NCCCN2CCOCC2)ccc2c1oc(=O)c1ccccc12 (centres undefined)	91.5	10.2	?	162.4	26.5*[may fluoresce violet]	?
Cc1cc(C(=O)COC(=O)c2cccnc2Cl)c(C)n1C	105.0	5.5	102.0	101.1	98.3	100.8
O=C(COc1ccccc1)NCc1ccccc1	101.0	3.7	98.4	99.1	98.8	101.5
CC(C(=O)Nc1ccccc1)N(C)CCOc1ccccc1 (centres undefined)	96.5	-48.8	?	298.6*[may fluoresce violet]	40.0*[may fluoresce violet]	61.5
CC(C)n1c(SCC(=O)N2CCCCC2)nc2c1c(=O)n(C)c(=O)n2C	86.8	8.4	?	305.4*[may fluoresce violet]	54.4	20.6
COc1ccccc1C1c2ccc3ccccc3c2Oc2ncn(CCCO)c(=N)c21 (centres undefined)	75.2	23.7	?	352.5*[may fluoresce violet]	24.2*[may fluoresce violet]	?
CC(C)CC(OC(=O)c1nsc(Cl)c1Cl)C(=O)NC1CCCC1 (centres undefined)	60.4	0.7	?	243.3*[may fluoresce violet]	42.9*[may fluoresce violet]	?
CCc1nn(C(CC)C(=O)NCc2cccc(OC)c2)c(=O)c2cc3occc3n12 (centres undefined)	91.1	3.0	94.8	108.5	98.5	97.9
O=C(C1CCN(S(=O)(=O)c2cccs2)CC1)N(c1ccccn1)C1CCCCC1	103.8	2.4	?	85.0	45.7*[may fluoresce violet]	?
